We go through ten compounds from article PMC5540273 (PLoS ONE, 2017).

Among the test systems are FER; FES; FGFR1; FGFR2; FGFR3; FGFR4; FGR; FLT1; FLT3-autoinhibited; FLT3; FLT4; FRK; FYN; GAK; GRK1; GRK4.
What all share (settings): concentration: 1 μM, replicates: in singlicate; n = 1
The next experiment has as its system T1, FAK.
T1 construct: gene PTK2

Another experiment relates to T2, GCN2(Kin.Dom.2,S808G).
T2 construct: gene EIF2AK4

A further experiment has as its system T3, GRK2.
T3 construct: gene ADRBK1

The next experiment relates to T4, GRK3.
T4 construct: gene ADRBK2
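Further: KINOMEscan kinase panel screen.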

With `CS(=O)(=O)c1ccc(-c2c(-c3ncn[nH]3)sc(N3CCOCC3)c2C#N)cc1`, the “%Inh” value in the experiment with FAK is 0%; with FER, 14%; with FES it was 42%; with FGFR1, 32%; with FGFR2 it was 9%; in the experiment on FGFR3 it was 5%. Also, the “%Inh” value was 0% with FGFR4; 40% in the experiment on FGR; 13% with FLT1; 2% with FLT3-autoinhibited; 0% in the experiment on FLT3; 0% with FLT4. In addition, the “%Inh” value was 8% with FRK; 0% in the experiment with FYN; 0% with GAK; 11% with GCN2(Kin.Dom.2,S808G); 25% with GRK1; 26% in the experiment with GRK2. Besides, the “%Inh” value is 26% in the experiment on GRK3 and 0% in the experiment with GRK4.

With `CC(=O)Nc1nc2cnc(Nc3cc(NC(=O)c4cccc(CCC#N)c4)ccc3C)nc2s1`, the “%Inh” value came to 7% in the experiment with FAK; 0% with FER; 17% in the experiment with FES; 9% in the experiment on FGFR1; 22% in the experiment with FGFR2; 17% in the experiment with FGFR3. Further, the “%Inh” value worked out at 0% with FGFR4; 21% with FGR; 30% in the experiment on FLT1; 5% with FLT3-autoinhibited; 0% with FLT3; 30% in the experiment with FLT4. For the same compound, the “%Inh” value in the experiment on FRK came to 83%; in the experiment with FYN, 4%; in the experiment with GAK, 7%; with GCN2(Kin.Dom.2,S808G), 0%; in the experiment with GRK1, 0%; with GRK2 it was 0%. Moreover, the “%Inh” value with GRK3 and with GRK4 was 0% in each case.

Regarding `COc1cc2ncn(-c3cc(OCC4CCCO4)c(C(N)=O)s3)c2cc1OC` (centres unmarked) [GSK204607], the “%Inh” value in the experiment with FAK is 0%; with FER it was 9%; with FES, 11%; with FGFR1, 0%; with FGFR2, 0%; in the experiment with FGFR3 it was 24%. Besides, the “%Inh” value in the experiment with FGFR4 is recorded as 0%; in the experiment with FGR it was 29%; in the experiment on FLT1, 20%; with FLT3-autoinhibited, 0%; in the experiment with FLT3, 0%; in the experiment with FLT4, 36%. In addition, the “%Inh” value with FRK is given as 17%; in the experiment on FYN, 33%; with GAK, 53%; with GCN2(Kin.Dom.2,S808G), 0%; with GRK1, 0%; in the experiment on GRK2, 0%. For the same compound, the “%Inh” value in the experiment with GRK3 was found to be 16%; with GRK4, 0%.

Regarding `Cl.Oc1ccc(-c2nc(-c3ccccc3)[nH]c2-c2ccncc2)cc1` [SB-428218], the “%Inh” value amounted to 0% in the experiment with FAK; 0% in the experiment on FER; 17% in the experiment with FES; 0% in the experiment with FGFR1; 4% with FGFR2; 0% with FGFR3. Also, the “%Inh” value with FGFR4 was 9%; in the experiment on FGR it was 62%; in the experiment with FLT1, 0%; in the experiment on FLT3-autoinhibited, 0%; with FLT3, 0%; in the experiment with FLT4, 0%. Moreover, the “%Inh” value in the experiment with FRK came out at 37%; with FYN it was 23%; with GAK it was 36%; in the experiment with GCN2(Kin.Dom.2,S808G) it was 8%; with GRK1, 57%; in the experiment on GRK2, 0%. Further, the “%Inh” value with GRK3 stood at 75%; in the experiment with GRK4 it was 0%.

Take `COc1ccc(Nc2nccc(NCCNC(=O)Nc3ccccc3F)n2)cc1` [GSK1379901]: the “%Inh” value is given as 0% in the experiment on FAK; 35% with FER; 26% in the experiment on FES; 0% with FGFR1; 44% in the experiment on FGFR2; 6% with FGFR3. Also, the “%Inh” value in the experiment with FGFR4 worked out at 10%; in the experiment on FGR, 36%; in the experiment on FLT1, 32%; in the experiment on FLT3-autoinhibited, 0%; with FLT3, 0%; with FLT4, 6%. Further, the “%Inh” value in the experiment on FRK is 13%; in the experiment with FYN, 0%; with GAK, 0%; in the experiment on GCN2(Kin.Dom.2,S808G) it was 2%; in the experiment with GRK1, 0%; with GRK2, 0%. Besides, the “%Inh” value in the experiment with GRK3 turned out to be 26%; with GRK4, 0%.

Take `CC1=C(C(=O)Nc2cc3cn[nH]c3cc2F)C(c2ccc(C(F)(F)F)cc2)CC(=O)N1` (centres unmarked) [GSK429286]: the “%Inh” value with FAK is given as 0%; in the experiment with FER it was 4%; in the experiment with FES, 0%; in the experiment with FGFR1, 0%; in the experiment with FGFR2, 3%; in the experiment with FGFR3 it was 17%. Further, the “%Inh” value in the experiment on FGFR4 is given as 8%; in the experiment on FGR, 24%; in the experiment with FLT1, 17%; with FLT3-autoinhibited, 0%; in the experiment on FLT3 it was 0%; with FLT4 it was 11%. In addition, the “%Inh” value worked out at 18% in the experiment with FRK; 26% in the experiment with FYN; 0% in the experiment on GAK; 14% in the experiment with GCN2(Kin.Dom.2,S808G); 5% in the experiment on GRK1; 27% in the experiment with GRK2. Besides, the “%Inh” value in the experiment with GRK3 was 73%; in the experiment on GRK4, 10%.

Consider `Cc1ccccc1-n1cnc2c(N)ncnc21` [SKF-97510], for which the “%Inh” value with FAK was 0%; in the experiment on FER, 4%; with FES, 0%; in the experiment with FGFR1 it was 0%; in the experiment with FGFR2 it was 0%; with FGFR3, 0%. Also, the “%Inh” value with FGFR4, in the experiment with FGR, in the experiment on FLT1, in the experiment with FLT3-autoinhibited, in the experiment on FLT3 and with FLT4 was 0% throughout. For the same compound, the “%Inh” value stood at 0% in the experiment on FRK; 8% with FYN; 0% in the experiment with GAK; 0% with GCN2(Kin.Dom.2,S808G); 0% in the experiment on GRK1; 0% in the experiment on GRK2. Besides, the “%Inh” value in the experiment on GRK3 and in the experiment on GRK4 was 0% each time.

In the case of `Cc1nnc(-c2ccc3occ(-c4ccc(S(C)=O)cc4)c3c2)[nH]1` (centres unmarked), the “%Inh” value in the experiment on FAK came out at 0%; with FER, 0%; in the experiment on FES, 14%; in the experiment with FGFR1, 0%; in the experiment with FGFR2, 0%; with FGFR3, 0%. For the same compound, the “%Inh” value in the experiment with FGFR4 is given as 3%; with FGR, 19%; in the experiment with FLT1 it was 0%; in the experiment with FLT3-autoinhibited, 31%; in the experiment on FLT3, 33%; in the experiment with FLT4, 18%. Further, the “%Inh” value with FRK is on record as 1%; in the experiment with FYN, 0%; with GAK, 24%; in the experiment with GCN2(Kin.Dom.2,S808G) it was 0%; in the experiment with GRK1, 20%; with GRK2, 0%. Besides, the “%Inh” value in the experiment with GRK3 stood at 40%; in the experiment on GRK4, 11%.

On to `CCn1c(-c2cccnc2O)nc2cnccc21` [SB-736715], for which the “%Inh” value with FAK, in the experiment on FER, with FES, with FGFR1, with FGFR2 and in the experiment on FGFR3 was 0% in each case. For the same compound, the “%Inh” value is 0% with FGFR4; 0% with FGR; 0% with FLT1; 0% in the experiment on FLT3-autoinhibited; 23% in the experiment with FLT3; 0% in the experiment on FLT4. For the same compound, the “%Inh” value in the experiment with FRK came to 0%; with FYN, 0%; with GAK, 0%; in the experiment on GCN2(Kin.Dom.2,S808G), 8%; with GRK1, 0%; with GRK2 it was 0%. Also, the “%Inh” value in the experiment with GRK3 amounted to 21%; with GRK4 it was 19%.

On to `Cc1cc(-c2ccc3c(c2)CC[C@@H](N[C@@H](C)c2ccccc2)C3)cnc1N.Cl` [GW412617], for which the “%Inh” value with FAK worked out at 0%; with FER it was 27%; in the experiment on FES it was 0%; in the experiment with FGFR1, 9%; in the experiment with FGFR2, 16%; in the experiment on FGFR3, 56%. Besides, the “%Inh” value in the experiment with FGFR4 was 19%; with FGR, 26%; in the experiment with FLT1, 34%; in the experiment with FLT3-autoinhibited it was 8%; in the experiment with FLT3, 27%; in the experiment with FLT4, 22%. The “%Inh” value in the experiment on FRK was 19%; with FYN it was 27%; with GAK, 33%; with GCN2(Kin.Dom.2,S808G), 26%; with GRK1 it was 0%; with GRK2 it was 0%. The “%Inh” value in the experiment on GRK3 is 17%; in the experiment on GRK4 it was 0%.
